Where a name gives a salt, the structure may show the parent alone.
Tests used:
Assay in all cases: cell proliferation relative to vehicle (% of vehicle); higher = less growth inhibition
Details in all cases: 72 h
[1] = test system: U2932 TK216-resistant clone 2
In short: (§1)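 Each of 348 targeted inhibitors was tested at 500 nM or 50 nM for 72 h on U2932 cells, both parental and two clones resistant to an ETS-targeting agent. Readout was by MTT with absorbance read on a Cytation 3. Proliferation appears as percent of proliferating cells relative to vehicle (DMSO).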

[2] = test system: U2932 TK216-resistant clone 3
In short: as §1

U2932 parental = test system: U2932 parental
In short: as §1

| Compound | cell proliferation ([1]; 50 nM) | cell proliferation ([1]; 500 nM) | cell proliferation ([2]; 50 nM) | cell proliferation ([2]; 500 nM) | cell proliferation (U2932 parental; 50 nM) | cell proliferation (U2932 parental; 500 nM) |
| --- | --- | --- | --- | --- | --- | --- |
| COc1ccc(-c2nc(N3CCOCC3)c3sc(CN(C)c4ncc(C(=O)NO)cn4)cc3n2)cn1 | 0.345 | 2.02 | 3.18 | 9.31 | 0.767 | 3.78 |
| CN1CCCN(C(=O)c2cccc(-c3ccc(/C=C4/C(=O)Nc5ccc(Cl)cc54)o3)c2)CC1 | 105 | 80.8 | 97 | 88.5 | 104 | 96.5 |
| COc1cc2c(Oc3ccc(NC(=O)C4(C(=O)Nc5ccc(F)cc5)CC4)cc3F)ccnc2cc1OCCCN1CCOCC1 | 101 | 69.7 | 98.3 | 66 | 92.7 | 58.9 |
| CCC[C@H](NC(=O)/C(C#N)=C/c1cccc(Br)n1)c1ccccc1 [Degrasyn (WP1130)] | 105 | 102 | 106 | 94.8 | 92.5 | 86.4 |
| CCN(c1cc(-c2ccc(CN3CCOCC3)cc2)cc(C(=O)NCc2c(C)cc(C)[nH]c2=O)c1C)C1CCOCC1 | 92.4 | 80.1 | 96.4 | 87.6 | 89.5 | 82.5 |
| C[C@@H]1C[C@H]2[C@@H]3CCC4=CC(=O)C=C[C@]4(C)[C@@]3(F)[C@@H](O)C[C@]2(C)[C@@]1(O)C(=O)CO [Dexamethasone (DHAP)] | 76.1 | 79 | 80.9 | 71.2 | 77.4 | 74.2 |
| COc1cc([C@@H]2c3cc4c(cc3[C@@H](O[C@@H]3O[C@@H]5CO[C@@H](C)O[C@H]5[C@H](O)[C@H]3O)[C@H]3COC(=O)[C@H]23)OCO4)cc(OC)c1O [Etoposide] | 95.7 | 53.8 | 99.3 | 74.9 | 93.3 | 68.8 |
| N=C1NC(=O)/C(=C/c2ccc(O)cc2)S1 [Mirin] | 103 | 94.6 | 107 | 102 | 90.9 | 97.3 |
| O=C1CCC(N2C(=O)c3ccccc3C2=O)C(=O)N1 (stereo not drawn) [Thalidomide] | 105 | 106 | 104 | 101 | 103 | 101 |
| Cc1cc(Nc2cc(N3CCN(C)CC3)nc(/C=C/c3ccccc3)n2)n[nH]1 | 82 | 66.1 | 97.6 | 48.9 | 93 | 46 |
| OCCn1cc(-c2ccc3c(c2)CC/C3=N\O)c(-c2ccncc2)n1 | 105 | 106 | 97 | 91.9 | 105 | 103 |
| O=C(NOC[C@H](O)CO)c1ccc(F)c(F)c1Nc1ccc(I)cc1F | 101 | 101 | 96.6 | 96 | 92.3 | 91.5 |
| CO[C@@H](C)Cn1c(=O)n(C)c2cnc3ccc(-c4cncc(C(C)(C)O)c4)cc3c21 | 79.1 | 23.8 | 79.2 | 30.9 | 80.4 | 33.6 |
| O=C(CCCCCCC(=O)Nc1ccccc1)NO [Vorinostat (SAHA, MK0683)] | 108 | 91.3 | 107 | 88.9 | 98.2 | 81.6 |
| Cc1cc(Nc2cc(N3CCN(C)CC3)nc(Sc3ccc(NC(=O)C4CC4)cc3)n2)n[nH]1 [VX-680 (Tozasertib, MK-0457)] | 91.1 | 79.9 | 72.2 | 69 | 64.5 | 57.8 |
| Cc1ccc(NC(=O)c2ccc(CN3CCN(C)CC3)cc2)cc1Nc1nc(-c2cccnc2)cs1 [Masitinib (AB1010)] | 95.6 | 83.5 | 100 | 86.2 | 92.5 | 92.7 |
| CN(C)C(=N)NC(=N)N [Metformin HCl] | 110 | 102 | 113 | 108 | 99.9 | 98.9 |
| COc1ccc(S(=O)(=O)N(C(C)=O)c2ccccc2/C=C/c2cc[n+]([O-])cc2)cc1 | 103 | 12.6 | 99.5 | 13.2 | 88.7 | 11.3 |
